Shown are actives, neighbours in structure and some others; about 2% of the full set was active somewhere.
CR mimetic SO – yeast age-related superoxide inhibition as caloric restriction mimetic; S. cerevisiae aged cells, superoxide DHE fluorescence; hits give low values; superoxide response (% of plate mean), % at 10 µM; hit rate 0.18% among 330,000;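 active means superoxide response under a set limit, about three screen SD below normal, cut at about 65% in these data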;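 further: yeast aged for seven days with compound at 30 °C before DHE staining; 100% = average MFI of all compound-treated wells on the plate with controls excluded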
SKKanGAS inh – blocks kanamycin growth of S. pyogenes SKKanGAS strain; BacTiter-Glo, 6 h; inhibition, % at 7.5 µM; hit rate 1.3% among 300,000;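 active means mean replicate score, as percent of positive control median, at least 50; inconclusive means mean below 50 but one replicate at or above 50; inactive means mean and every replicate below 50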;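 further: strain carries kanamycin resistance gene driven by streptokinase promoter and grows in 40 µg/ml kanamycin; loss of luminescence reflects streptokinase promoter inhibition or plain growth inhibition; 0% = median of DMSO wells and 100% = positive control at its reference dose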
PolyA inh – yeast polyadenylation inhibition; activity score, % at 12 µM; hit rate 0.02% among 300,000; S. cerevisiae SKY197-pL101 polyadenylation reporter, beta-gal luminescence; efflux-impaired pdr1/pdr3 knockout yeast; score 100 = 6 SD above DMSO;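 active means lowest replicate activity score at least 50, where 100 means six control SD above control mean; inconclusive means lowest score under 50 but half or more replicates reach 50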;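 further: yeast exposed to compound for 9 h at 30 °C; higher score means more reporter readthrough which indicates perturbed polyadenylation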
Platelet DG rel – modulates dense granule release in human platelets. hit rate 0.22% among 300,000. human platelet-rich plasma, SFLLRN dense granule ATP release, luminescence. inhibition, %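 (compounds screened at 7.5 µM in platelet-rich plasma)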;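 active means mean replicate score, as percent of positive control, at or above 50; inconclusive means mean below 50 but at least one replicate at or above 50; inactive means mean and every replicate below 50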
Calb FLC – affects C. albicans growth with fluconazole | C. albicans CaCi-2 (fluconazole-resistant clinical isolate) + fluconazole, Alamar Blue growth, 48 h | growth inhibition, % (no concentration beside the values) | hit rate 0.57% among 300,000;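 active means growth inhibition above about 58% in most replicates, limit read from the data, passing the limit was not always enough; inconclusive means exactly half the replicates above a set limit; inactive means most replicates below a set limit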;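 further: all wells also contain fluconazole at 8 µg/ml as a sub-toxic cotreatment; 0% = median of DMSO wells and 100% = median of geldanamycin control wells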
An asterisk follows results filed as active; ? = inconclusive; nt = no result given.

SMILES	CR mimetic SO	SKKanGAS inh	PolyA inh	Platelet DG rel	Calb FLC
CCCc1cc(=O)n2[nH]c(C)c(-c3ccccc3)c2n1	93	6	2	12	-3
O=C(NNC(=S)Nc1cccc(C(F)(F)F)c1)c1ccc(Cl)cc1Cl	101	67*	-10	5	70
CCC(CO)Oc1cc(NCc2ccc(C(C)(C)C)cc2)c2ncn(C(C)C)c2c1 (stereo unspecified)	115	nt	nt	nt	nt
CC(C)CN(C(=O)c1ccco1)c1nc2ccccc2s1	92	1	-37	-4	1
COc1ccc(S(=O)(=O)N2CC(C)N(C(=O)N3CCOCC3)C2)cc1 (stereo unspecified)	95	-4	-11	-48	15
Cc1cccc2sc(NNC(=O)c3ccc(S(=O)(=O)N4CCc5ccccc5C4)cc3)nc12	109	59*	-1	5	-1
COc1cccc(N2C(=O)C3NN=C(C(=O)CN4C(=O)c5ccccc5C4=O)C3C2=O)c1 (stereo unspecified)	102	52*	1	-3	-3
O=C(Nc1ccc(Oc2ccc(NC(=O)Nc3ccccc3Cl)cc2)cc1)Nc1ccccc1Cl	100	3	14	0	-13
COc1ccc(CCn2ccc(O)c(Cc3c(F)cccc3Cl)c2=O)cc1OC	98	4	-7	6	24
O=C(CCNC(=O)c1ccc(Br)cc1)Nc1nccs1	115	0	13	1	112*
CC/C(C)=N/NC(=S)NCc1ccco1	103	0	2	-12	31
COc1cc(NC(=O)N[C@@H](Cc2c[nH]c3ccccc23)C(=O)O)c(C(=O)O)cc1OC	102	4	2	-5	4
CCc1cccc(CC)c1NC(=O)COC(=O)C1(C)CC1(Cl)Cl (stereo unspecified)	93	17	4	-1	-16
Cc1ccc(-n2c(-c3ccc(Br)cc3)c[n+]3c2CCc2ccc4cccnc4c2-3)cc1	128	81*	0	-9	99*
O=C(O)c1cccc(-c2ccc(/C=C3/SC(=Nc4ccccc4)N(Cc4cccnc4)C3=O)o2)c1	106	53*	-10	8	2
O=C(Cn1nnc(-c2cc(C(F)(F)F)cc(C(F)(F)F)c2)n1)NNC(=S)Nc1ccc(Cl)cc1	107	78*	11	-1	-3
COc1cc(C(=O)NC(=S)NNC(=O)c2ccc3c(c2)OCO3)cc(OC)c1OC	107	70*	2	1	44
NS(=O)(=O)c1ccc(N2N=C(c3ccccc3)CC2c2ccc(F)cc2)cc1 (stereo unspecified)	109	64*	?	-11	28
COc1c(OC(C)=O)ccc(/C=C/c2ccc3cccc(OC)c3n2)c1[N+](=O)[O-]	107	6	-8	28	-25
CCCc1cc(=O)n2[nH]cc(-c3ccc(Cl)cc3)c2n1	102	85*	-3	-1	-1
CCCCOC(=O)CCc1c(C)[nH]c(=O)c(C#N)c1C	86	2	22	61*	-20
CC(C)(C)c1ccc(Oc2cccc(C3CC(=O)C(C4NCCc5ccccc54)C(=O)C3n3cncn3)c2)cc1 (stereo unspecified)	99	96*	-3	-15	-6
Cc1ccc2nc(N3C(=O)C(O)=C(C(=O)c4ccco4)C3c3cccs3)sc2c1 (stereo unspecified)	110	52*	4	0	56
CC1=NN(c2nc(-c3ccccc3)cs2)C(=O)C1	102	66*	0	-2	-1
COc1ccc2nc(Nc3sc4c(c3C(N)=O)CCCC4)sc2c1	99	nt	nt	nt	nt
SMILES	CR mimetic SO	SKKanGAS inh	PolyA inh	Platelet DG rel	Calb FLC
Cc1cccc(C2(c3cccc(C)c3)CC2C(=O)Nc2ccc([N+](=O)[O-])cc2O)c1 (stereo unspecified)	101	72*	5	-7	39
CC(=O)NC1=NC(=O)/C(=C/c2cc(C)n(-c3ccc(NC(C)=O)cc3)c2C)S1	115	79*	-2	-2	-5
O=C(Nc1nnc(-c2cccs2)o1)c1cccc(Oc2ccccc2)c1	97	nt	nt	nt	nt
CCn1cc(S(=O)(=O)c2ccc(C)cc2)c(=O)c2cc(OC)ccc21	110	0	-13	-26	11
O=C(O)c1ccccc1C(=O)NNc1ccc(F)cc1F	96	1	-22	-5	-43
Cc1[nH]n(-c2cccc3ccccc23)c(=O)c1/C=N/NC(=O)c1cccc([N+](=O)[O-])c1	78	53*	2	7	80*
O=C(NCc1ccccn1)C(=O)Nc1nc(C23CC4CC(CC(C4)C2)C3)cs1	105	75*	-2	3	-10
CCc1nc2ccc(C(=O)N(C)CC(=O)Nc3cccc(F)c3)cc2nc1CC	78	nt	nt	nt	nt
O=C(COC(=O)CCC(=O)c1ccc(F)cc1)Nc1cccc(S(=O)(=O)N2CCCC2)c1	105	-13	1	59*	0
